# Assay results as given in PubChem BioAssay (NCI).
# About 79,000 compounds went through this panel and 15% of them were active in at least one assay; those are over-represented in the sample as a whole. A number with no mark means an inactive call. Activity calls are given as the source filed them. Rule as the data show it: active = growth inhibition above about 70%; inactive = the rest.
# Tests used:
# [1] = NCI Yeast Anticancer Drug Screen. Data for the rad50 strain (AID 155);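 also: 0% = growth of vehicle-only cultures of the same strain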; conditions: S. cerevisiae rad50 strain growth inhibition, active compounds read high
# Procedure, shortened: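 Inhibition values express reduced yeast growth in compound-treated cultures relative to vehicle-treated controls.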
# [2] = NCI Yeast Anticancer Drug Screen. Data for the mec2-1 strain (AID 157); conditions: S. cerevisiae mec2-1 strain, active compounds read high
# Procedure, shortened: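 Growth inhibition is read against vehicle-treated controls after compound exposure of the mec2-1 yeast strain, which is defective in DNA damage repair or cell cycle control.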
# [3] = NCI Yeast Anticancer Drug Screen. Data for the sgs1 mgt1 strain (AID 161);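 also: 0% = growth of cultures given vehicle only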; conditions: S. cerevisiae sgs1 mgt1 strain, active compounds read high
# Procedure, shortened: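 Compounds are added to genetically altered yeast, and growth is compared with cultures given vehicle alone to give percent inhibition.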
# [4] = NCI Yeast Anticancer Drug Screen. Data for the cln2 rad14 strain (AID 165);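 also: 0% = growth equal to vehicle treated cultures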; conditions: S. cerevisiae cln2 rad14 strain, active compounds read high
# Procedure, shortened: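 Growth inhibition, relative to vehicle-treated controls, is the read-out. The test organism is a yeast strain with defined genetic alterations, cln2 rad14.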
# [5] = NCI Yeast Anticancer Drug Screen. Data for the bub3 strain (AID 167); conditions: S. cerevisiae bub3 mutant strain, active compounds read high
# Procedure, shortened: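 Steps: expose the mutant yeast strain to compound; grow alongside vehicle-treated cultures; measure growth; express inhibition against the vehicle cultures.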
# [6] = NCI Yeast Anticancer Drug Screen. Data for the mlh1 rad18 strain (AID 175); conditions: S. cerevisiae mlh1 rad18 strain growth inhibition, active compounds read high
# Procedure, shortened: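 Cells of a genetically altered yeast strain, deficient in DNA damage repair, were treated with compound. Their growth was then compared with that of vehicle-treated cultures to give inhibition.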
# [7] = at 5.0 µM (retest, dose inferred, filed as 0.5)
# [8] = at 50.0 µM (retest, dose inferred, filed as 5.0)
Structure (SMILES),"growth inhibition [1, 7]","growth inhibition [1, 8]",growth inhibition ([1]; at 50.0 µM),"growth inhibition [2, 7]","growth inhibition [2, 8]",growth inhibition ([2]; at 50.0 µM),"growth inhibition [3, 7]","growth inhibition [3, 8]",growth inhibition ([3]; at 50.0 µM),"growth inhibition [4, 7]","growth inhibition [4, 8]",growth inhibition ([4]; at 50.0 µM),"growth inhibition [5, 7]","growth inhibition [5, 8]",growth inhibition ([5]; at 50.0 µM),"growth inhibition [6, 7]","growth inhibition [6, 8]",growth inhibition ([6]; at 50.0 µM)
CCn1c2ccccc2n2c(=O)cc(-c3ccccc3)c(C#N)c12,7%,2%,27.1%,-2%,-2%,12.7%,-12%,0%,33.6%,7%,-9%,12.3%,7%,11%,18.4%,,,
Cc1ccc(C)c(NC(=O)/C(=N\NC(N)=S)C(C#N)c2ccccc2)c1 (stereo unspecified),5%,13%,-14.3%,6%,6%,12.8%,2%,12%,15.6%,-1%,-4%,28%,10%,2%,5.75%,1%,6%,69.2%
COc1ccc2nc3cc(Cl)ccc3c(Nc3nccs3)c2c1,14%,90% (active),95.1% (active),12%,93% (active),70% (active),13%,90% (active),94.4% (active),9%,87% (active),58.5%,6%,96% (active),94.5% (active),,,
c1ccc2c(c1)nc1cc(NC3CCCCC3)c(=NC3CCCCC3)cc-1n2C1CCCCC1,8%,4%,44.5%,0%,5%,37.6%,-7%,2%,42.8%,-1%,-13%,23.3%,-3%,16%,39.8%,,,
CCC[CH2][Sn]([CH2]CCC)([O]C(=O)C1CCC(=O)N1)[O]C(=O)C1CCC(=O)N1 (stereo unspecified),93% (active),93% (active),90.3% (active),94% (active),94% (active),90.7% (active),91% (active),91% (active),90% (active),96% (active),96% (active),91% (active),94% (active),94% (active),90.9% (active),95% (active),95% (active),88.7% (active)
COc1nc2nc(SC(CC(=O)O)C(=O)c3ccc(Cl)cc3)[nH]c2c2ccccc12 (stereo unspecified),1%,7%,10.1%,0%,1%,7.45%,2%,-18%,-3.85%,2%,-15%,-12.1%,-2%,-1%,-5.45%,-1%,,32.9%
CC(/C=C/c1ccc(Cl)c(Cl)c1)=N\NC(N)=S,37%,69%,61.2%,31%,73% (active),53.5%,48%,76% (active),82.9% (active),39%,41%,77.2% (active),29%,82% (active),64.4%,,,
c1ccc(Nc2cccc3ccccc23)cc1,-4%,95% (active),94.8% (active),-5%,81% (active),96.2% (active),-3%,62%,95.8% (active),-1%,32%,95.1% (active),43%,95% (active),91.5% (active),,,
CCCC(=O)Oc1ccc(-c2ccccc2)cc1Br,2%,83% (active),96.5% (active),2%,86% (active),91.5% (active),4%,81% (active),94.5% (active),6%,84% (active),86.7% (active),18%,77% (active),91.1% (active),,,
Nc1ccc(Cl)c2cccnc12,11%,92% (active),97.5% (active),4%,94% (active),35.5%,5%,89% (active),86.7% (active),0%,46%,87.2% (active),0%,90% (active),15.2%,7%,94% (active),91.9% (active)
COc1ccccc1NC(=O)/C(=C\N1C(=O)/C(=C/c2cc(OC)c(OC)c(OC)c2)SC1=S)C(C)=O,-11%,9%,46%,-12%,14%,13.4%,-8%,35%,74.2% (active),-28%,7%,8.6%,-21%,-12%,27.9%,-39%,25%,49.7%
CC12CC(Sc3ccccc3N1)c1ccccc1O2 (stereo unspecified),37%,54%,42.2%,28%,46%,25.3%,43%,80% (active),51.8%,33%,40%,27.4%,40%,73% (active),76.3% (active),40%,73% (active),44.5%
CC1(CO)CCCC2(C)C3=C(CCCC3)CCC12 (stereo unspecified),-102%,94% (active),-3.55%,-56%,96% (active),52.1%,-60%,96% (active),46.1%,-60%,95% (active),10.1%,-67%,95% (active),42%,-108%,95% (active),46.4%
O=C(O)c1ccccc1/C=C1\Cc2ccc3c(c2C1=O)CCCC3,18%,18%,81.6% (active),6%,6%,83.1% (active),6%,6%,81.3% (active),-4%,-4%,85.5% (active),-5%,-5%,81.5% (active),12%,12%,79.9% (active)
CCN(CC)Cc1cc(Nc2c3ccccc3nc3c4ccccc4n(C)c23)ccc1O,0%,23%,74.2% (active),2%,-4%,16.2%,-10%,9%,30.2%,0%,0%,-1.6%,-6%,13%,55.3%,-10%,0%,42.9%
O=C1C(c2ccccc2)CS(=O)(=O)CC1c1ccccc1 (stereo unspecified),-10%,0%,14%,-8%,7%,2.85%,5%,7%,57.1%,3%,-4%,7%,-3%,-12%,-7.65%,13%,9%,12.6%
O=C1c2sccc2-c2cccc3cccc1c23 (tested in a mixture with another compound),87% (active),98% (active),97.2% (active),63%,99% (active),98% (active),59%,99% (active),96.2% (active),20%,96% (active),82.5% (active),29%,98% (active),83.2% (active),86% (active),98% (active),95% (active)
ONC(=Nc1cccc2ccccc12)C(=Nc1cccc2ccccc12)NO,9%,65%,33.9%,-8%,97% (active),23.3%,8%,46%,13.4%,-16%,73% (active),-41.9%,10%,97% (active),47.5%,-9%,91% (active),57.6%
O=[N+]([O-])c1cccc2c[n+](Cc3ccccc3)ccc12,-1%,24%,41.7%,-1%,19%,1.65%,-4%,18%,10.1%,-13%,15%,38.4%,-7%,-5%,-1.05%,-7%,12%,12.3%
CC(C)C(=O)/C=C/c1ccc(Cl)cc1Cl,-8%,46%,69.8%,-10%,48%,71.8% (active),-16%,31%,69.6%,12%,36%,52.5%,-32%,54%,69.4%,-5%,48%,40.3%
